Compound activity: PubChem BioAssay, University of Kansas High Throughput Screening Laboratory
Pf apPOL inh = Pf-apPOL inhibitors, biochemical, fluorescence | Recombinant Pf-apPOL, molecular beacon fluorescence, 1.5 h | inhibition, % at 10 µM | 0.25% of 210,000 active
mHTT CaM bind = mutant huntingtin-calmodulin interaction inhibitors – biochemical, AlphaScreen, primary screen. inhibition, % at 15 µM. AlphaScreen His-mHTT/GST-CaM binding, luminescence. 3.6% of 190,000 active. P42858;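 further: 0% = both proteins with DMSO and 100% = one protein alone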
Numbers without * were called inactive; x = not tested or not shown; ! = not active in a repeat. Sampled rows, rich in hits. Any-hit rate of the full collection: about 3.5%. No stated cut-off is given here; in the data, active means inhibition above about 50%; inactive means the rest.

SMILES	Pf apPOL inh	mHTT CaM bind
O=C(c1ccco1)N1CCCC2(CC(c3cccnc3)=CO2)C1 (stereo not given)	0	-6
CC1CN(Cc2cc([N+](=O)[O-])c3cccnc3c2O)CC(C)O1 (stereo not given)	-4	100*
O=C(CSc1nnc(-c2ccco2)c(-c2ccco2)n1)Nc1nc2ccccc2s1	-10	47
O=C(Nc1ccc2nn(-c3ccccc3)nc2c1)c1ccc(Cl)c([N+](=O)[O-])c1	6	6
CCn1c(=O)c(-c2ccc(C(=O)NC(C)(C)C)cc2)nc2ccccc21	-1	0
COCCn1cc2c3c(cccc31)CN(C(=O)c1ccc(C)c(F)c1)CC2	-2	53*
O=C(Nc1ccc2c(c1)CCC2)c1ccnc(N2CCNC(c3ccccc3)C2)c1 (stereo not given)	-4	82*
Cc1noc(-c2nn(C)c3c2CN(C(=O)Nc2ccc(Cl)cc2)CC3)n1	1	58*
COc1cccc(C2=NC(C(C)C)NC(c3ccccc3O)C2)c1 (stereo not given)	-6	30
CN(Cc1ccccc1)C(=O)C1CC(=O)N(CCc2c[nH]c3ccc(Cl)cc23)C1 (stereo not given)	5	62*
CCC(Sc1nc2n[nH]c(C)c2c(=N)n1-c1ccc(Cl)c(C)c1)C(=O)NCCOC (stereo not given)	-5	52*
CCCNC(=O)C1CN(C(=O)c2ccccc2Cl)CC1c1ccccc1C (stereo not given)	12	1
CN1CCCc2cc(C(CNC(=O)C34CC5CC(CC(C5)C3)C4)N3CCCC3)ccc21 (stereo not given)	5	34
CC1CCCCN1CC(O)COc1ccc(C23CC4CC(CC(C4)C2)C3)cc1 (stereo not given)	0	100*
COc1ccccc1CNS(=O)(=O)c1ccc2[nH]c3c(c2c1)CCCCC3	-5	98*
CN(C)S(=O)(=O)Oc1cccc(F)c1OS(=O)(=O)N(C)C	-12	x
O=c1[nH]c(SCc2ccc(Cl)cc2)nc2c1CSC2	2	x
COc1ccc(-c2ccc(CN3C(CC(C)C)C(=O)N(Cc4cn(CC5CCCCC5)nn4)CCS3(=O)=O)cc2)cc1OC (stereo not given)	0	15
CC(C)Cn1c(=O)c(-c2ccc(C(=O)NCc3cccnc3)cc2)nc2ccccc21	-5	-2
CCc1ccc(/C=C2/NC(=O)N(Cc3ccc(Br)cc3)C2=O)cc1	0	2
COc1ccc(C(=O)C=Cc2ccc(OC)c(OC)c2)c(O)c1	-3	50*
O=[N+]([O-])c1cccc(/C=C/c2nc(C=Nc3ccccc3)c(O)o2)c1	1	-2
Cn1c(C(=O)NCCN2CCCC2)cc2c1CCN(Cc1cccc(F)c1)C2	12	79*
O=C(Cn1cccc1)N1CCC(c2nnc(-c3ccco3)s2)CC1	21	-8
CCOc1ccc(S(=O)(=O)N(CC(=O)Nc2ccccc2CC)c2ccccc2)cc1	-1	11
SMILES	Pf apPOL inh	mHTT CaM bind
CC(=O)Nc1cccc2c(C(=O)NC(C)c3ccc(C)cc3C)ccnc12 (stereo not given)	0	0
Cc1cc(Sc2ccccn2)c2ccccc2n1	-6	-8
Cc1ccc(C2CC(c3ccccc3Cl)Nc3nc(N)nn32)cc1 (stereo not given)	-3	67*
COc1ccc(C(=O)Oc2cc(C)[nH]c(=O)c2[N+](=O)[O-])cc1	2	97*
CC(=O)C1=C(C)NC(SCC(=O)c2ccc(Cl)cc2)=C(C#N)C1c1sccc1C (stereo not given)	4	-44
CC(=O)N1CCN(c2nc3c(s2)CC(C(=O)NCc2ccc(C)o2)CC3)CC1 (stereo not given)	4	21
CN(C)CC(O)COc1ccc(C(C)(C)CC(C)(C)C)cc1 (stereo not given)	-2	99*
CC(C)C1C(=O)N(Cc2cn(CC3CCCCC3)nn2)CCS(=O)(=O)N1Cc1ccc(-c2cccc(CO)c2)cc1 (stereo not given)	-9	55*
Cc1ccnc(Nc2nc(C)c(C(=O)N3CCC(C)CC3)s2)c1	-4	15
COc1ccc(C2=NN(CC(=O)NCCCN3CCCC3=O)C(=O)CC2)cc1	-13	-3
O=C(c1ccc(-n2nnc3ccccc3c2=O)cc1)N1CC=C(c2ccccc2)CC1	-5	23
COc1c(C(=O)N2CCN(c3ccccc3)CC2)sc2ccc(F)cc12	1	60*
Cc1nc(-c2cccnc2)nc2c1CCC(=O)N2CCC1=CCCCC1	5	57*
Cc1nn(-c2cccc(Cl)c2)c2c1C(c1ccncc1)C(C#N)=C(N)O2 (stereo not given)	-6	17
O=C(Nc1ccc(O)c(-c2nc3ccccc3s2)c1)c1ccco1	-1	11
CCOc1ccc(C2N(c3ccc(Cl)cc3)C(=O)C3CCCN32)cc1OC (stereo not given)	-6	30
CC1CCCCC1N1C(=O)c2ccccc2C1C(=O)NC1CCCCC1 (stereo not given)	-3	52*
Cc1nn2c(=O)/c(=C/c3ccc(Cl)cc3)sc2nc1=O	3	-4
Oc1c(Cl)cc(Cl)cc1CNc1ccc(F)c(F)c1	0	100*
COc1cccc(/C=C2\N=C(c3cc(OC)c(OC)c(OC)c3)OC2=O)c1OC	0	-3
O=C1Cc2cc(NS(=O)(=O)c3ccc(Cl)s3)ccc2N1	-3	-9
Cc1ccccc1-n1c(SCc2c(F)cccc2F)nc2[nH]ncc2c1=O	-3	14
Cc1ccc(S(=O)(=O)N=C2C=CC(=O)C(Br)=C2)cc1	-4	59*
c1csc(C2=NN3C(C2)c2ccccc2OC32CCCC2)c1 (stereo not given)	-1	56*
COc1ccc(NC(=O)CSc2cccc3cccnc23)cc1	-7	53*!
SMILES	Pf apPOL inh	mHTT CaM bind
CCOc1ccccc1C(=O)Nc1c2c(nn1-c1cccc(C)c1C)CS(=O)(=O)C2	0	0
CCCCCCN1C[C@H](n2cc(C3CC3)nn2)[C@@H](O)C[C@@H]1c1ccc(C)cc1	-2	77*
Cc1nc(-c2ccccc2)nc2c1CCCC2	1	-13
COc1ccc(C(=O)N2CC(=O)Nc3ccc(Cl)cc3C2c2ccc(F)cc2)cc1OC (stereo not given)	-10	71*
COc1ccc(OC)c(C(O)CN2CCN(c3cccc(C)c3)CC2)c1 (stereo not given)	2	6
CC(C)C(=O)N1CCc2c(c(C(=O)NCc3ccc4c(c3)OCO4)nn2C)C1	-14	6
Cc1cc(C)n(-c2cc(NCCNC(=O)c3sc(-c4ccccc4)nc3C)ncn2)n1	-8	1
CCOc1cccc2c1OC(c1cccc(OC)c1)N1N=C(c3ccco3)CC21 (stereo not given)	-20	28
O=S(=O)(NC1CCCCCC1)c1ccc(Cl)cc1	1	-18
COc1ccc(C(=O)Nc2ccc(N(C)C)cc2)cc1[N+](=O)[O-]	-6	58*
COc1ccc([C@H]2C[C@@H](n3cc(-c4ccc(F)cc4)nn3)[C@H](O)CN2Cc2cccs2)cc1	2	-1
COc1ccc(-c2nc3c(c(=O)[nH]2)CCN(C(=O)Nc2ccc(SC)cc2)C3)cc1	-2	-3
CC12c3ccccc3C(c3ccccc31)C1C(=O)N(c3ccc(F)cc3)C(=O)C12 (stereo not given)	6	1
